“And” between values parts separate entries of the source, which are not always exact repeats. Equal entries are not always repeated. Records with an inconclusive call do not appear. The source made the active and inactive calls. Unless noted, calls come from the whole dose curve; as a rule, active = well fitted curve in the direction sought with a large enough effect; inconclusive = small, poorly fitted or top-dose-only effect, or another doubt; inactive = no such curve, though single readings can be large; an effect the other way counts as inactive or inconclusive.
What was measured:
[1] = Cell Viability - SK-N-SH (AID 435; calls by dose curve; note: potency is the fitted concentration of half-maximal effect); settings: SK-N-SH neuroblastoma cell viability qHTS
How it was run: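 qHTS cytotoxicity: CellTiter-Glo ATP luminescence after 40 h compound exposure of human neuroblastoma SK-N-SH cells at 37 °C. AC50 derived by Hill-equation fitting, with DMSO as basal and 100 uM tamoxifen as full inhibition.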

[2] = Cell Viability - HUV-EC-C (AID 542); settings: HUV-EC-C endothelial cell viability, qHTS; series mostly up to 92.2 µM;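 note: cells exposed to compound for 40 hours; % is set by controls: 0 for no effect and ±100 for the full control effect; nearly all actives have a fitted effect of over 35% in size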
How it was run: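 Concentration-dependent ATP loss in HUV-EC-C cells is the measure. Exposure lasts 40 hr at 37 °C; luminescence follows CellTiter-Glo addition, and Hill fits give AC50.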

[3] = Cellular Toxicity (caspase-3) Mesangial (AID 660); settings: mesangial cells, normalized: DMSO 0%, 100 µM tamoxifen 100%; series mostly up to 91.7 µM;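 note: combined caspase 3 and 7 activity read by Caspase-Glo luminescence; cells exposed to compound for 16 h before the caspase read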
How it was run: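 AC50 values come from Hill-equation fits of caspase 3/7 activation, measured as Caspase-Glo luminescence in human glomerular mesangial cells exposed to compound for 16 h at 37 °C; 100% set by 100 uM tamoxifen.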

[4] = Cellular Toxicity (caspase-3) H-4-II-E (AID 663); settings: H-4-II-E rat hepatoma; Potency: caspase-3 activation; series mostly up to 92.2 µM;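 note: cells exposed to compound for 16 hr before readout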
How it was run: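 H-4-II-E rat hepatoma, 1500 cells/well, 5 hr settle at 37 °C; compound 16 hr, 37 °C, complete medium; Caspase-Glo 3/7, 20 min RT; luminescence. DMSO = 0%, 100 uM tamoxifen = 100%; Hill-equation AC50.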

[5] = Cellular Toxicity (caspase-3) N2a (AID 665); settings: N2a cells, luminescence, normalized: DMSO 0%, 10 µM staurosporine 100%; series mostly up to 92.2 µM;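 note: compound exposure lasted 16 h at 37 °C before readout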
How it was run: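 Concentration-response qHTS: compound-induced caspase-3/7 luminescence in N2a cells (16 h, 37 °C), relative to DMSO and 10 uM staurosporine controls; AC50 obtained using the standard Hill equation.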

[6] = Cellular Toxicity (caspase-3) NIH 3T3 (AID 666); settings: NIH 3T3 caspase-3 activation, apoptosis/toxicity; series mostly up to 92.2 µM;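 note: caspase signal read after 16 h compound exposure; 0% = DMSO basal and 100% = 100 µM tamoxifen stimulation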
How it was run: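 Activity: caspase-3/7 induction, NIH 3T3 cells, 16 hr treatment at 37°C, luminescent Caspase-Glo detection; AC50 via Hill equation.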

[7] = MultiTox-Fluor Cytotoxicity Assay - LYMP1-001 - Live Cells (AID 947); settings: LYMP1-001 lymphoblastoid cells, live-cell protease fluorescence viability; series mostly up to 92.2 µM;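 note: 0% = DMSO only and full inhibition = tetraoctylammonium bromide control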
[8] = Cell Viability - LYMP2-009 (AID 968); settings: LYMP2-009 lymphoblastoid cell viability; series mostly up to 92.2 µM;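 note: 0% = DMSO alone and the full-kill end = tetraoctylammonium bromide at 92 µM; nearly all actives have a fitted effect of over 55% in size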
[9] = Cell Viability - LYMP2-011 (AID 969); settings: LYMP2-011 lymphoblastoid cells viability; series mostly up to 92.2 µM;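 note: 0% = DMSO only and full inhibition = 92 µM tetraoctylammonium bromide; nearly all actives have a fitted effect of over 60% in size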
How it was run: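 Cells seeded at 2500 per well rest 5 hr before compound addition, then incubate 24 hr at 37 C. CellTiter-Glo reagent is added for 30 min at room temperature before luminescence detection.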

[10] = Cell Viability - LYMP2-015 (AID 971); settings: LYMP2-015 lymphoblastoid cell viability; series mostly up to 92.2 µM;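 note: 0% = DMSO only and full effect = 92 µM tetraoctylammonium bromide; nearly all actives have a fitted effect of over 55% in size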
How it was run: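 AC50 values reflect Hill-model fits of ATP-based luminescence (CellTiter-Glo) from a human lymphoblastoid line, 2500 cells/well, treated 24 hr at 37 C.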

[11] = Cell Viability - LYMP2-021 (AID 974); settings: LYMP2-021 lymphoblastoid cells viability; series mostly up to 92.2 µM;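 note: compound exposure lasts 24 hours at 37 °C; % is set by controls: 0 for no effect and ±100 for the full control effect; nearly all actives have a fitted effect of over 55% in size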
How it was run: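 In qHTS format, compounds are tested against 2500 lymphoblastoid cells per well for 24 h; viable cell number is inferred from ATP-driven luciferase light, and Hill-equation fitting yields AC50 values.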

[12] = Cell Viability - LYMP2-006 (AID 978); settings: LYMP2-006 lymphoblastoid cell viability, qHTS; series mostly up to 92.2 µM; note: % is set by controls: 0 for no effect and ±100 for the full control effect; nearly all actives have a fitted effect of over 60% in size
How it was run: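 Potency values are Hill-fit AC50s for decreases in intracellular ATP (CellTiter-Glo luminescence). LYMP2-006 lymphoblastoid cells, 2500 per well, were exposed to compound in complete culture medium for 24 hr at 37 C.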

[13] = Cell Viability - LYMP2-022 (AID 987); settings: LYMP2-022 lymphoblastoid cell viability; series mostly up to 92.2 µM;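 note: 0% = DMSO alone and full effect = tetraoctylammonium bromide at 92 µM; nearly all actives have a fitted effect of over 55% in size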
How it was run: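 In this qHTS cytotoxicity screen, compound titrations were incubated 24 hr at 37 C with human lymphoblastoid cells in complete medium. Luciferase-based ATP luminescence provided the viability signal.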

[14] = molecular target: Retinoic acid receptor RXR-alpha (Homo sapiens) (UniProt P19793); assay: qHTS assay for small molecule antagonists of retinoid X receptor alpha signaling (AID 588546; active = well fitted inhibition curve with a large enough effect in the signal ratio, with a control signal flat, not every such curve was filed as active; the % refers to the signal ratio;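 note: cells stimulated with 9-cis-retinoic acid as agonist; % is set by controls: 0 for no effect and ±100 for the full control effect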); settings: HEK293T RXRa-UAS-bla, beta-lactamase ratio, antagonist mode
How it was run: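 Beta-lactamase reporter inhibition, read as CCF4 fluorescence ratio (ex 405, em 460/530 nm) after 2 h at RT. HEK293T UAS-bla cells, 2500/well, were stimulated with 9-cis-RA at 500 or 100 nM final alongside test compound for 18 h at 37 C.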

[15] = qHTS assay for small molecule agonists of the antioxidant response element (ARE) signaling pathway measured by Nrf2-dependant transcriptional activity (AID 720636; active = well fitted curve in the direction sought with a large enough effect in the repeat runs; an effect the other way counts as inactive or inconclusive;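 note: HepG2 cells with an ARE-driven luciferase reporter; % of control where 0% means no effect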); settings: ARE-luc HepG2, Nrf2 luciferase reporter, 16 h; series mostly up to 92.4 µM
How it was run: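 ONE-Glo luminescence, read 30 min after reagent addition at room temperature, reflected ARE reporter activity in HepG2 cells that had been incubated with compound for 16 hr at 37 C in 1% dialyzed FBS.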

[16] = qHTS assay for cell viability of the p53RE-bla HCT-116 cell line (AID 743292); settings: p53RE-bla HCT-116 viability, ATP luminescence, 16 h; series mostly up to 95 µM
How it was run: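 After plating at 4,000 cells per well and a 5 h rest at 37 C, HCT-116 cells carrying p53RE-bla received test chemicals in DMSO. Sixteen hours later at 37 C, CellTiter-Glo was added and luminescence recorded following 30 min at room temperature.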

[17] = Cellular Toxicity (caspase-3) Renal Proximal Tubule (AID 667); settings: renal proximal tubule cells; series mostly up to 91.7 µM;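 note: cells exposed to compound for 16 hours at 37 °C before detection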
How it was run: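 Caspase 3/7 activation measured by luminescent aminoluciferin release in primary rat proximal tubule cells after 16 hr compound exposure at 37 °C. AC50 from Hill-fitted concentration-response, scaled between DMSO and 10 uM staurosporine.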

[18] = Cell Viability - LYMP2-002 (AID 977); settings: LYMP2-002 lymphoblastoid cell viability, qHTS; series mostly up to 92.2 µM;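 note: compound exposure lasted 24 h at 37 °C; plate controls were DMSO only for no effect and 92 µM tetraoctylammonium bromide for full effect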
How it was run: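 Human lymphoblastoid cells, 2500/well, complete medium; 5 h 37 C settle; compound 24 h 37 C; CellTiter-Glo, 30 min RT; luminescence. Decrease in ATP = cytotoxicity; AC50 via Hill equation.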

[19] = Cell Viability - LYMP2-024 (AID 988); settings: LYMP2-024 lymphoblastoid cell viability; series mostly up to 92.2 µM;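 note: plate controls were DMSO only for no effect and 92 µM tetraoctylammonium bromide for full effect; nearly all actives have a fitted effect of over 60% in size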
How it was run: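 Cells at 2500 per well received compound for 24 hr after a 5 hr settling period. Viability was scored by CellTiter-Glo luminescence, with AC50 from Hill fits.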

[20] = Cell Viability - LYMP2-013 (AID 970); settings: LYMP2-013 lymphoblastoid cells viability; series mostly up to 92.2 µM
How it was run: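 In complete culture medium, human lymphoblastoid cells were dosed for 24 hr at 37 C, with tetraoctylammonium bromide (6.4pM to 92 uM) as positive control. Viability reflects luciferase-based ATP signal; AC50 derived from concentration-response curves.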

Chain of Retinoic acid receptor RXR-alpha (Homo sapiens) (P19793 whole entry, looked up): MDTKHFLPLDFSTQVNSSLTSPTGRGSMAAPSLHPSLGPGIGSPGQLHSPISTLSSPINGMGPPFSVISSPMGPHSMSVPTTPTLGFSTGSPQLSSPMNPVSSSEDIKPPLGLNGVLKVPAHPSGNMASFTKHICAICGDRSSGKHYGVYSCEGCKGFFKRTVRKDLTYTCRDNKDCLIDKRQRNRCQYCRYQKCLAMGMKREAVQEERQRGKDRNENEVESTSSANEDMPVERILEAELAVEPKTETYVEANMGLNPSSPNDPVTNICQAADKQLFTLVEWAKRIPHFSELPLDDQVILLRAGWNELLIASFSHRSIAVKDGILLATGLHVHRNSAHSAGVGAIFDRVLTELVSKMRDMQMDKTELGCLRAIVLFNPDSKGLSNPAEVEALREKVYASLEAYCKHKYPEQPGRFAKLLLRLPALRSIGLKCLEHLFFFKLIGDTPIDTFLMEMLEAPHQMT

O=C(O)CBr
inactive: Potency [1] > 92 µM | Potency [2] | outcome [3] | Potency [4] | outcome [5] | Potency [6] | outcome [7] | Potency [8] | Potency [9] | Potency [10] | Potency [11] | Potency [12] | Potency [13] | max response [14] -0.759% | Potency [15] | Potency [16]

O=C(O)c1cc(Cl)ccc1Cl
inactive: Potency [1] > 92 µM | Potency [2] | outcome [3] | outcome [5] | Potency [6] | outcome [17] | outcome [7] | Potency [8] | Potency [9] | Potency [11] | Potency [18] | Potency [12] | Potency [13] | Potency [19] | max response [14] -2.77% | Potency [15] | Potency [16]

N#CCCC#N
inactive: Potency [1] > 92 µM | Potency [2] | outcome [3] | Potency [4] | outcome [5] | Potency [6] | outcome [17] | outcome [7] | Potency [8] | Potency [9] | Potency [20] | Potency [10] | Potency [11] | Potency [18] | Potency [13] | Potency [19] | Potency [15] | Potency [16]

Cc1coc2c1CCC(C)C2 (stereo unspecified)
inactive: Potency [1] > 92 µM | Potency [2] | outcome [3] | Potency [4] | outcome [5] | Potency [6] | outcome [17] | outcome [7] | Potency [8] | Potency [9] | Potency [20] | Potency [10] | Potency [11] | Potency [18] | Potency [12] | Potency [13] | Potency [19] | max response [14] -0.116% | Potency [15] | Potency [16]

CC(C)(C)C(O)(CCc1ccc(Cl)cc1)Cn1cncn1 (stereo unspecified)
inactive: Potency [1] > 92 µM | Potency [2] | outcome [5] | Potency [6] | outcome [17] | outcome [7] | Potency [8] | Potency [9] | Potency [10] | Potency [11] | Potency [12] | Potency [13] | Potency [19] | max response [14] -23.2% and -32.6% | Potency [15] | Potency [16]

[O-][Cl+]O
inactive: Potency [1] > 92 µM | Potency [2] | outcome [3] | outcome [5] | Potency [6] | outcome [17] | outcome [7] | Potency [8] | Potency [9] | Potency [10] | Potency [18] | Potency [12] | Potency [13] | Potency [19] | max response [14] 22.2% | Potency [15]

Oc1cc(Cl)ccc1Cl
inactive: Potency [1] > 92 µM | Potency [2] | outcome [3] | Potency [4] | outcome [5] | Potency [6] | outcome [17] | outcome [7] | Potency [8] | Potency [9] | Potency [20] | Potency [10] | Potency [12] | Potency [13] | max response [14] 8.9% and 7.36% | Potency [16]

C=CCc1cc(OC)c2c(c1)OCO2
inactive: Potency [1] > 92 µM | Potency [2] | outcome [3] | Potency [4] | outcome [5] | Potency [6] | outcome [17] | outcome [7] | Potency [8] | Potency [9] | Potency [20] | Potency [10] | Potency [11] | Potency [18] | Potency [12] | Potency [13] | Potency [19] | max response [14] 9.86% | Potency [15] | Potency [16]

CCC[N+](=O)[O-]
inactive: Potency [1] > 92 µM | Potency [2] | Potency [6] | outcome [17] | outcome [7] | Potency [8] | Potency [9] | Potency [20] | Potency [10] | Potency [11] | Potency [18] | Potency [12] | Potency [13] | Potency [19] | Potency [15] | Potency [16]

CC1CC(=O)O1 (stereo unspecified)
inactive: Potency [1] > 92 µM | Potency [2] | outcome [3] | Potency [4] | outcome [5] | outcome [17] | outcome [7] | Potency [8] | Potency [9] | Potency [20] | Potency [10] | Potency [11] | Potency [18] | Potency [12] | Potency [13] | Potency [19] | max response [14] 4.5% | Potency [15] | Potency [16]

ClC(Br)Br
inactive: Potency [1] > 92 µM | Potency [2] | outcome [3] | Potency [4] | outcome [5] | Potency [6] | outcome [7] | Potency [9] | Potency [20] | Potency [10] | Potency [11] | Potency [18] | Potency [12] | Potency [13] | Potency [19] | max response [14] 0.0478% | Potency [15] | Potency [16]

CCCCC#N
inactive: Potency [1] > 92 µM | Potency [2] | outcome [3] | Potency [4] | outcome [5] | Potency [6] | outcome [17] | outcome [7] | Potency [8] | Potency [9] | Potency [20] | Potency [10] | Potency [18] | Potency [12] | Potency [19] | max response [14] 11.5% | Potency [15] | Potency [16]

Nc1cc(Cl)ccc1Cl
inactive: Potency [1] > 92 µM | Potency [2] | outcome [3] | Potency [4] | outcome [5] | Potency [6] | outcome [17] | outcome [7] | Potency [8] | Potency [9] | Potency [20] | Potency [11] | Potency [18] | Potency [12] | Potency [13] | Potency [19] | max response [14] 3.06% | Potency [15] | Potency [16]

Cc1cccc(N)c1C
inactive: Potency [1] > 92 µM | Potency [2] | outcome [3] | Potency [4] | Potency [6] | outcome [17] | outcome [7] | Potency [9] | Potency [20] | Potency [10] | Potency [11] | Potency [12] | Potency [13] | Potency [19] | max response [14] 13.5% | Potency [15] | Potency [16]

Cc1ccc(N)cc1Cl
inactive: Potency [1] > 92 µM | Potency [2] | outcome [3] | outcome [5] | Potency [6] | outcome [17] | outcome [7] | Potency [8] | Potency [9] | Potency [20] | Potency [10] | Potency [11] | Potency [12] | Potency [13] | Potency [19] | max response [14] -11.5% | Potency [15] | Potency [16]

Clc1ccc(C(Cl)(Cl)Cl)c(Cl)c1
inactive: Potency [1] > 92 µM | Potency [2] | outcome [3] | outcome [5] | Potency [6] | outcome [17] | Potency [8] | Potency [20] | Potency [10] | Potency [11] | Potency [18] | Potency [12] | Potency [13] | Potency [19] | max response [14] 8.02% | Potency [15] | Potency [16]

Source: PubChem BioAssay (NCATS)
